{
  "source": "the supplement of paper PMC10981050",
  "note": "Counter-ions that a name gives are not always drawn.",
  "data": [
    {"system": "OCI-AML2", "assay": "cell viability relative to vehicle control; higher = less cytotoxic", "details": "10 µM; SRSF2 genotype: wt/wt", "summary_of_the_method": "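CRISPR-edited SRSF2 P95 mutant and isogenic wild-type clones of four leukaemia lines were screened against Selleck bioactive, kinase and epigenetic probe libraries, with identity-inconsistent compounds removed. Compounds were acoustically dispensed into 384-well plates at a single 10 µM dose, with 2000 cells in 50 µL medium per well. After 48 h, supernatant was removed and CellTiter-Glo luminescence was read. Viability was expressed as percent of the on-plate DMSO vehicle control, analysed in Genedata Screener.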", "units": {"cell viability": "%"}, "values": [
      {"compound": "COc1ccc2cc3[n+](cc2c1OC)CCc1cc2c(cc1-3)OCO2", "note": "[Berberine Sulfate]", "cell viability": 46.2},
      {"compound": "CO/N=C(\\C(=O)N[C@@H]1C(=O)N2C(C(=O)[O-])=C(C[n+]3ccn4ncccc43)CS[C@H]12)c1nsc(N)n1", "note": "[Cefozopran hydrochloride]", "cell viability": 95.9},
      {"compound": "O=C1NC(=O)/C(=C/c2cccc(C(F)(F)F)c2)S1", "cell viability": 104},
      {"compound": "CC(C)NCC(O)c1ccc(O)c(O)c1", "note": "(stereo not given) [Isoprenaline hydrochloride]", "cell viability": 101},
      {"compound": "CC(C)C(C)C(O)C(O)C(C)C1CCC2C3COC(=O)C4CC(O)C(O)CC4(C)C3CCC12C", "note": "(stereo not given) [Brassinolide]", "cell viability": 103},
      {"compound": "O=c1c(-c2ccc(O)cc2)coc2cc(O[C@@H]3O[C@H](CO)[C@@H](O)[C@H](O)[C@H]3O)cc(O)c12", "note": "[Genistin (Genistoside)]", "cell viability": 93.4},
      {"compound": "C[C@H]1[C@@H](O)O[C@@H]2O[C@@]3(C)CC[C@H]4[C@H](C)CC[C@@H]1[C@@]24OO3", "note": "[Dihydroartemisinin (DHA)]", "cell viability": 7.67},
      {"compound": "Nc1ncnc2c1ncn2C(C=O)OC(C=O)CO", "note": "(stereo not given) [Adenosine Dialdehyde (ADOX)]", "cell viability": 42.5},
      {"compound": "COc1nc2ccc(Br)cc2cc1[C@@H](c1ccccc1)[C@@](O)(CCN(C)C)c1cccc2ccccc12", "note": "[Bedaquiline]", "cell viability": 55.4},
      {"compound": "CO[C@@H]1[C@@H](OC)[C@H](C)[C@@](O)(CC(=O)O)O[C@H]1[C@H](C)[C@H]1O[C@@]2(CC[C@@](C)([C@H]3CC[C@@](C)([C@@H]4O[C@@H]([C@H]5O[C@](C)(O)[C@H](C)C[C@@H]5C)C[C@@H]4O[C@@H]4C[C@H](OC)[C@@H](OC)[C@H](C)O4)O3)O2)C[C@H](O)[C@H]1C", "note": "[Maduramycin Ammonium]", "cell viability": 8.79},
      {"compound": "CCn1c(=O)c(-c2ccc(-c3cncs3)cc2Cl)cc2cnc(Nc3ccc(N4CCN(C)CC4)cc3)nc21", "cell viability": 61.2},
      {"compound": "O=P(O)(O)Oc1cccc2ccccc12", "note": "[1-Naphthyl phosphate potassium salt]", "cell viability": 91.1},
      {"compound": "O=c1c(O)c(-c2ccc(O)cc2)oc2cc(O)cc(O)c12", "note": "[Kaempferol]", "cell viability": 67.5},
      {"compound": "CCC(=O)O[C@]1(C(=O)SCF)[C@H](C)C[C@H]2[C@@H]3C[C@H](F)C4=CC(=O)C=C[C@]4(C)[C@@]3(F)[C@@H](O)C[C@@]21C", "note": "[Fluticasone propionate (Flonase, Veramyst)]", "cell viability": 108},
      {"compound": "Nc1nc(NC2CC2)cc(-c2cccc(Cl)c2Cl)n1", "cell viability": 48.5},
      {"compound": "CC(C)CCCC(C)C1CCC2C3=CC=C4CC(O)CCC4(C)C3CCC21C", "note": "(stereo not given) [7-Dehydrocholesterol]", "cell viability": 94.7},
      {"compound": "O=C1C(c2[nH]c3ccccc3c2O)=Nc2ccccc21", "note": "[Indigo]", "cell viability": 106},
      {"compound": "CN(CCNc1ccnc2cc(Cl)ccc12)CCNc1ccnc2cc(Cl)ccc12", "cell viability": 0.6},
      {"compound": "COc1ccc2cc(CCC(C)=O)ccc2c1", "note": "[Nabumetone]", "cell viability": 92.4},
      {"compound": "COc1cc(C=O)ccc1O", "note": "[Vanillin]", "cell viability": 97.5},
      {"compound": "CCC(=O)OCC(=O)[C@@]1(OC(=O)CC)[C@@H](C)C[C@H]2[C@@H]3CCC4=CC(=O)C=C[C@]4(C)[C@@]3(F)[C@@H](O)C[C@@]21C", "note": "[Betamethasone Dipropionate (Diprolene)]", "cell viability": 120},
      {"compound": "Cn1nc(C(C)(C)C)cc1C(=O)N[C@@H](Cc1cccc(Cl)c1)C(=O)NCC#N", "note": "[Cathepsin Inhibitor 1]", "cell viability": 95.9},
      {"compound": "CCOC(=O)C1=C(C)NC(C)=C(C(=O)OC)C1c1cccc(Cl)c1Cl", "note": "(stereo not given) [Felodipine (Plendil)]", "cell viability": 87.1},
      {"compound": "CC(C)=CCCC(C)(OC1OC(COC2OCC(O)C(O)C2O)C(O)C(O)C1O)C1CCC2(C)C1C(O)CC1C3(C)CCC(OC4OC(CO)C(O)C(O)C4O)C(C)(C)C3CCC12C", "note": "(stereo not given) [Gynostemma Extract]", "cell viability": 98},
      {"compound": "CCNC(=O)[C@@H]1CCCN1C(=O)[C@H](CCCN=C(N)N)NC(=O)[C@H](CC(C)C)NC(=O)[C@@H](CC(C)C)NC(=O)[C@H](Cc1ccc(O)cc1)NC(=O)[C@H](CO)NC(=O)[C@H](Cc1c[nH]c2ccccc12)NC(=O)[C@H](Cc1cnc[nH]1)NC(=O)[C@@H]1CCC(=O)N1", "note": "[S3718 Leuprolide Acetate.cdx]", "cell viability": 108},
      {"compound": "Nc1ncnc2c1ncn2C1OC(COP(=O)(O)OP(=O)(O)O)C(O)C1O", "note": "(stereo not given)", "cell viability": 99.9},
      {"compound": "O=CO", "note": "[Formate]", "cell viability": 96},
      {"compound": "COc1cc2c(=O)c(-c3ccc(O)cc3)coc2cc1O[C@@H]1O[C@H](CO)[C@@H](O)[C@H](O)[C@H]1O", "note": "[Glycitin]", "cell viability": 87},
      {"compound": "Nc1nc(-c2nn(Cc3ccccc3F)c3ncccc23)ncc1C1CC1", "cell viability": 86.4},
      {"compound": "O=C(O)c1cc2cccc([N+](=O)[O-])c2[nH]1", "cell viability": 111},
      {"compound": "C=C1CC[C@H]2O[C@]2(C)CC[C@@H]2[C@@H]1CC2(C)C", "note": "[Caryophyllene oxide]", "cell viability": 98},
      {"compound": "CC(C)c1ccc(C=O)cc1", "note": "[4-Isopropylbenzaldehyde]", "cell viability": 93.4},
      {"compound": "COC(=O)/C=C/C(=O)OC", "note": "[Dimethyl Fumarate]", "cell viability": 110},
      {"compound": "CCc1ccc(-c2nc(CSCC(=O)NCCc3ccccc3)c(C)o2)cc1", "cell viability": 91.2},
      {"compound": "CCCSc1nc(N[C@@H]2C[C@H]2c2ccc(F)c(F)c2)c2nnn([C@@H]3C[C@H](OCCO)[C@@H](O)[C@H]3O)c2n1", "note": "[Ticagrelor]", "cell viability": 70},
      {"compound": "O=C(O)C(=O)O", "note": "[Oxalic acid]", "cell viability": 99.6},
      {"compound": "CN1C(C(=O)Nc2ccccn2)=C(O)c2sccc2S1(=O)=O", "note": "[Tenoxicam(Mobiflex)]", "cell viability": 105},
      {"compound": "O=C(CCNC(=O)c1ccc(OC(F)(F)F)cc1)N[C@@H]1CCCc2ccccc21", "cell viability": 106},
      {"compound": "NC1(C(=O)N[C@@H](CCO)c2ccc(Cl)cc2)CCN(c2ncnc3[nH]ccc23)CC1", "cell viability": 55.8},
      {"compound": "COc1ccc(Oc2cc(C)c(-c3csc(NC(=O)c4ccncc4)n3)c(C)c2)cc1", "cell viability": 32.2}
    ]}
  ]
}
